4 molecules from PubChem BioAssay (EPA / NIEHS) can be followed below.

Settings in all cases: mRNA level, 48 h; actives raise or lower the signal
Read-out in experiment [1]: Cytochrome P450 (CYP24A1), CYP24A1 (gene 1591)
In words: LTEA_HepaRG_CYP24A1: Life Technologies and Expression Analysis (LTEA) Assay for Cytochrome P450 (CYP24A1) using HepaRG (AID 2283478). The essentials:
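qRT-PCR read-out: CYP24A1 transcript levels normalized to three housekeeping genes, bidirectional curve fits against 0.5% DMSO baseline. Human HepaRG cells treated 48 h with chemicals at eight concentrations from 100 uM in half-log steps.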

Read-out in experiment [2]: Cytochrome P450 (CYP1A2), CYP1A2 (gene 1544)
Description: LTEA_HepaRG_CYP1A2: Life Technologies and Expression Analysis (LTEA) Assay for Cytochrome P450 (CYP1A2) using HepaRG (AID 2283479). The essentials:
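HepaRG, 48 h exposure, top 100 uM, half-log 8-pt, 0.5% DMSO vehicle, duplicates. Readout: TaqMan qRT-PCR of CYP1A2 mRNA, housekeeping-normalized (ACTB/GAPDH/POLR2A). Gain/loss fit relative to DMSO baseline.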

Read-out in experiment [3]: cysteine-aspartic acid protease (CASP8), CASP8 (gene 841)
In words: LTEA_HepaRG_CASP8: Life Technologies and Expression Analysis (LTEA) Assay for cysteine-aspartic acid protease (CASP8) using HepaRG (AID 2283480). The gist of the method:
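HepaRG, 48 h exposure, duplicate wells; 8 conc, half-log from 100 uM, 0.5% DMSO. Serum-free induction medium. CASP8 mRNA by TaqMan qRT-PCR, norm. ACTB/GAPDH/POLR2A; gain/loss fitted vs DMSO.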

Read-out in experiment [4]: Cytochrome P450 (CYP2B6), CYP2B6 (gene 1555)
In words: LTEA_HepaRG_CYP2B6: Life Technologies and Expression Analysis (LTEA) Assay for Cytochrome P450 (CYP2B6) using HepaRG (AID 2283481). The essentials:
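Read-out is CYP2B6 mRNA by TaqMan qRT-PCR, normalized to three housekeeping genes and fitted bidirectionally against 0.5% DMSO baseline. Human HepaRG cells received test chemicals for 48 h, top concentration 100 uM, half-log dilutions.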

Read-out in experiment [5]: Cytochrome P450 2C19 (Homo sapiens) (UniProt P33261)
In words: LTEA_HepaRG_CYP2C19: Life Technologies and Expression Analysis (LTEA) Assay for CYP2C19 using HepaRG (AID 2283482). The essentials: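 HepaRG, 48 h chemical exposure, 8-pt half-log series from 100 uM in 0.5% DMSO, duplicates. Readout: CYP2C19 mRNA by TaqMan qRT-PCR, housekeeping-normalized. Bidirectional fit vs DMSO baseline; phenobarbital 1mM as induction control.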

Read-out in the next experiment: CYP2C8 (gene 1558)
In words: LTEA_HepaRG_CYP2C8: Life Technologies and Expression Analysis (LTEA) Assay for CYP2C8 using HepaRG (AID 2283483). The essentials:
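CYP2C8 mRNA induction or loss, by qRT-PCR normalized to ACTB/GAPDH/POLR2A, is read in HepaRG cells after 48 h treatment. Concentrations run from 100 uM down in half-log dilutions, with 0.5% DMSO as vehicle and baseline.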

Read-out in the next experiment: CYP2C9 (gene 1559)
Description: LTEA_HepaRG_CYP2C9: Life Technologies and Expression Analysis (LTEA) Assay for CYP2C9 using HepaRG (AID 2283484). The gist of the method:
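Cells plated 48 h, switched to serum-free induction medium, then treated in duplicate for 48 h at eight concentrations (max 100 uM, 0.5% DMSO). RNA then analysed by qRT-PCR for CYP2C9; curves fitted in both directions relative to DMSO.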

Read-out in a further experiment: CYP2E1 (gene 1571)
In words: LTEA_HepaRG_CYP2E1: Life Technologies and Expression Analysis (LTEA) Assay for CYP2E1 using HepaRG (AID 2283485). The essentials: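 Human liver line HepaRG, plated 48 h, then serum-free induction medium + chemical x 48 h; 8-pt CRC from 100 uM, half-log, 0.5% DMSO, n=2. Readout: CYP2E1 mRNA qRT-PCR vs ACTB/GAPDH/POLR2A; bidirectional fit vs DMSO.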

Read-out in experiment [6]: Cytochrome P450 3A4 (Homo sapiens) (UniProt P08684)
Description: LTEA_HepaRG_CYP3A4: Life Technologies and Expression Analysis (LTEA) Assay for CYP3A4 using HepaRG (AID 2283487). The gist of the method:
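HepaRG, 48 h exposure, 8-pt CRC from 100 uM (half-log), 0.5% DMSO, duplicates; serum-free induction medium. Readout: CYP3A4 mRNA, qRT-PCR, ACTB/GAPDH/POLR2A normalization. Bidirectional fit vs DMSO.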

Read-out in experiment [7]: DNA damage-inducible transcript 3 (DDIT3), DDIT3 (gene 1649)
Description: LTEA_HepaRG_DDIT3: Life Technologies and Expression Analysis (LTEA) Assay for DNA damage-inducible transcript 3 (DDIT3) using HepaRG (AID 2283488). The essentials: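 HepaRG plated 48 h, switched to serum-free induction medium, dosed 48 h (100 uM top, half-log, 8 pts, 0.5% DMSO, n=2); RNA isolated; DDIT3 by qRT-PCR; bidirectional curve fit vs DMSO.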

Read-out in experiment [8]: Early growth response protein 1 (EGR1) transcription factor, EGR1 (gene 1958)
In words: LTEA_HepaRG_EGR1: Life Technologies and Expression Analysis (LTEA) Assay for Early growth response protein 1 (EGR1) transcription factor using HepaRG (AID 2283490). The essentials: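 Read-out is EGR1 mRNA level by qRT-PCR, normalized to three housekeeping genes and analysed for gain or loss of signal against 0.5% DMSO. Source cells: human HepaRG, treated 48 h at up to 100 uM in half-log dilutions.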

Read-out in experiment [9]: Ezrin (EZR), EZR (gene 7430)
Description: LTEA_HepaRG_EZR: Life Technologies and Expression Analysis (LTEA) Assay for Ezrin (EZR) using HepaRG (AID 2283491). The essentials:
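Read-out is EZR transcript level by qRT-PCR, normalized to three housekeeping genes and fitted bidirectionally against the DMSO control. Human HepaRG cells received test chemicals for 48 h at eight half-log concentrations up to 100 uM in 0.5% DMSO.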

Read-out in experiment [10]: Cytochrome P450 3A7 (Homo sapiens) (UniProt P24462)
In words: LTEA_HepaRG_CYP3A7: Life Technologies and Expression Analysis (LTEA) Assay for CYP3A7 using HepaRG (AID 2283492). The essentials: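 CYP3A7 transcript levels were read by TaqMan qRT-PCR on Fluidigm arrays after 48 h chemical exposure of human HepaRG cells, with housekeeping-gene normalisation. Eight half-log concentrations up to 100 uM in 0.5% DMSO were tested in duplicate.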

Read-out in a further experiment: CYP3A5 (gene 1577)
In words: LTEA_HepaRG_CYP3A5: Life Technologies and Expression Analysis (LTEA) Assay for CYP3A5 using HepaRG (AID 2283493). The essentials:
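HepaRG plated 48 h, switched to serum-free induction medium, chemicals added 48 h (max 100 uM, half-log, 0.5% DMSO). RNA isolated; CYP3A5 by TaqMan qRT-PCR. Gain/loss vs DMSO.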

Read-out in experiment [11]: Fatty Acid-Binding Protein 1 (FABP1), FABP1 (gene 2168)
In words: LTEA_HepaRG_FABP1: Life Technologies and Expression Analysis (LTEA) Assay for Fatty Acid-Binding Protein 1 (FABP1) using HepaRG (AID 2283494). The essentials:
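HepaRG, 48 h post-plating switched to serum-free induction medium, then dosed 48 h (duplicate, 8 pts, ≤100 uM, 0.5% DMSO). RNA → Fluidigm TaqMan qRT-PCR, FABP1 normed to ACTB/GAPDH/POLR2A. Bidirectional curve fit vs DMSO.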

Read-out in experiment [12]: Cytochrome P450 4A22 (Homo sapiens) (UniProt Q5TCH4)
In words: LTEA_HepaRG_CYP4A22: Life Technologies and Expression Analysis (LTEA) Assay for Cytochrome P450 4A22 (CYP4A22) using HepaRG (AID 2283495). The gist of the method:
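HepaRG, 48 h post-plating -> serum-free induction medium; dosed 48 h, duplicate, 8 conc. (100 uM top, half-log), 0.5% DMSO. Readout: CYP4A22 mRNA by qRT-PCR, ACTB/GAPDH/POLR2A normalization; gain/loss fit relative to DMSO.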

Read-out in experiment [13]: Cytochrome P450 7A1 (Homo sapiens) (UniProt P22680)
Description: LTEA_HepaRG_CYP7A1: Life Technologies and Expression Analysis (LTEA) Assay for Cytochrome P450 7A1 (CYP7A1) using HepaRG (AID 2283496). The gist of the method: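 HepaRG cells plated 48 h, then switched to serum-free induction medium and exposed in duplicate for 48 h to 8-point half-log series from 100 uM in 0.5% DMSO. CYP7A1 mRNA by qRT-PCR (TaqMan), normalized to ACTB/GAPDH/POLR2A; bidirectional fit versus DMSO.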

Read-out in experiment [14]: Glutathione S-Transferase (GSTA2), GSTA2 (gene 2939)
In words: LTEA_HepaRG_GSTA2: Life Technologies and Expression Analysis (LTEA) Assay for Glutathione S-Transferase (GSTA2) using HepaRG (AID 2283497). The essentials: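 HepaRG, 48 h dosing, 8-pt half-log CRC from 100 uM, 0.5% DMSO vehicle, n=2; RNA → Fluidigm TaqMan qRT-PCR; GSTA2 vs ACTB/GAPDH/POLR2A; gain/loss fit vs DMSO.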

Read-out in another experiment: CYP4A11 (gene 1579)
Description: LTEA_HepaRG_CYP4A11: Life Technologies and Expression Analysis (LTEA) Assay for CYP4A11 using HepaRG (AID 2283486). The essentials: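 CYP4A11 transcript levels were quantified by TaqMan qRT-PCR after HepaRG human liver cells were treated for 48 hours with test chemicals (top 100 uM, half-log dilutions, 0.5% DMSO). Gain or loss of signal was fitted relative to DMSO.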

Read-out in experiment [15]: Pro-epidermal growth factor (Homo sapiens) (UniProt P01133)
Description: LTEA_HepaRG_EGF: Life Technologies and Expression Analysis (LTEA) Assay for Epidermal growth factor (EGF) using HepaRG (AID 2283489). The essentials: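 qRT-PCR readout of EGF transcript after 48 h chemical exposure of HepaRG cells; eight concentrations from 100 uM down in half-log steps, duplicate wells, 0.5% DMSO vehicle. Bidirectional curve fitting against DMSO baseline.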

The source made the active and inactive calls. The calls were made as follows: active = hit-call score of the fitted dose curve at least 0.9, where 1 is the maximum; inactive = score below 0.9.

Chain of Cytochrome P450 3A4 (Homo sapiens) (P08684 whole entry, looked up): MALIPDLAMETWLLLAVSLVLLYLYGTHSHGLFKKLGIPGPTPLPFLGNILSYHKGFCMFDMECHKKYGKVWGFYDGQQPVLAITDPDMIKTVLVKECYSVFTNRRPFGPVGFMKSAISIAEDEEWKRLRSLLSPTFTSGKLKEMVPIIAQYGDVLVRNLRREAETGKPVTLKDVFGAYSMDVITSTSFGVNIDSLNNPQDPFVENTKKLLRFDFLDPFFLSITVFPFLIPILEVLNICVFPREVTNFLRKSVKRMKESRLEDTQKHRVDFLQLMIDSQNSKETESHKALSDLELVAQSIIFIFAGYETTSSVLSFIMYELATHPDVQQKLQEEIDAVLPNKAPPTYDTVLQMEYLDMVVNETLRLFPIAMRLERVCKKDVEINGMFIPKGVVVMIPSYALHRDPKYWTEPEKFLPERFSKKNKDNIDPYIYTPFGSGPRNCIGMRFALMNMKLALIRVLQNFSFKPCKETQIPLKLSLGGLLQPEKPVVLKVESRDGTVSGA
Chain of Cytochrome P450 2C19 (Homo sapiens) (P33261 whole entry, looked up): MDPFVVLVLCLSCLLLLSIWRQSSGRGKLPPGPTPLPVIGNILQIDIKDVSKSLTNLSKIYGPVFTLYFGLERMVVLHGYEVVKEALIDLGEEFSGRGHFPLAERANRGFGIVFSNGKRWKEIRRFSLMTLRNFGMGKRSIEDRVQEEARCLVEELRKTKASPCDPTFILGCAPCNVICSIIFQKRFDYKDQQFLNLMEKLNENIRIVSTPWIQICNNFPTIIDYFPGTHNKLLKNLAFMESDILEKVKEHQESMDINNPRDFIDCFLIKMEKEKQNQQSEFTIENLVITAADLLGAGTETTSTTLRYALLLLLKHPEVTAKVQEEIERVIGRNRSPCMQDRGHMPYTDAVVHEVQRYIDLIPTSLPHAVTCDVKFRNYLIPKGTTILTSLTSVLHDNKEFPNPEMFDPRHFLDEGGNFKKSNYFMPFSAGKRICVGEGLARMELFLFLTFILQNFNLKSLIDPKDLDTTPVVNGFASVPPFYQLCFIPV
Chain of Cytochrome P450 3A7 (Homo sapiens) (P24462 whole entry, looked up): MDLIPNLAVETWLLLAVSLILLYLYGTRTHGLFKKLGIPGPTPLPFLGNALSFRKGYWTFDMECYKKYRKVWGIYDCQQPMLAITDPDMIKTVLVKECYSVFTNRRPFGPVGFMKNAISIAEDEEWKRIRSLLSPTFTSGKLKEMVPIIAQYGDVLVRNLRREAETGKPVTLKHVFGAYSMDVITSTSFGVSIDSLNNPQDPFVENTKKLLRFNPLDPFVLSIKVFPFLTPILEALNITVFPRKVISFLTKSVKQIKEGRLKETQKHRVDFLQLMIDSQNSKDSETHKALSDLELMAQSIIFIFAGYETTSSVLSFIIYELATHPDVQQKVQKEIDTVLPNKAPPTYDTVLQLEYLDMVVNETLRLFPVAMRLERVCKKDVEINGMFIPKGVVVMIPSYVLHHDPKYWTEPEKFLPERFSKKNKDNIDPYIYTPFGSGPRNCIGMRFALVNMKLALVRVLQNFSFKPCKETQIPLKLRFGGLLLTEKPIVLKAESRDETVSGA

Take `CC(C)(C)c1ccccc1`: the outcome (in experiment [1]; in [2]; in experiment [3]; in experiment [4]; in experiment [5]; with CYP2C8 (gene 1558)) was inactive. The molecule was called inactive (in the experiment with CYP2C9 (gene 1559); with CYP2E1 (gene 1571); in experiment [6]; in [7]; in experiment [8]; in [9]). Also, the molecule was classed as inactive (in experiment [10]; with CYP3A5 (gene 1577); in experiment [11]; in experiment [12]; in [13]; in [14]).

On to `C/C=C/C=C/C(=O)O`, for which the outcome (in experiment [1]; in experiment [2]; in [3]; in experiment [4]; in experiment [5]; with CYP2C8 (gene 1558)) was inactive. Besides, the result (with CYP2C9 (gene 1559); with CYP2E1 (gene 1571); in experiment [6]; in [7]; in experiment [8]; in experiment [9]) was inactive. The call (in [10]; in the experiment with CYP3A5 (gene 1577); in experiment [11]; in experiment [14]) was inactive.

For the molecule `Cc1cc(Cc2ccc(N)c(C)c2)ccc1N`, the outcome (in [1]; in experiment [3]; with CYP2C8 (gene 1558); in the experiment with CYP2C9 (gene 1559); in the experiment with CYP4A11 (gene 1579); in experiment [7]) was inactive. In addition, the molecule was classed as inactive (in experiment [8]; in experiment [9]; in the experiment with CYP3A5 (gene 1577); in [11]; in experiment [12]; in experiment [14]). Further, the AC50 – broadly, the concentration at which the activity in the assay is half-maximal – in experiment [2] was 50 µM (active); in [4], 0.823 µM (active); in experiment [5], 11.5 µM (active); in experiment [6], 4.94 µM (active); in experiment [10], 10.8 µM (active); in experiment [13], 5.09 µM (active).

Take `CC(=O)O[C@]1(C(C)=O)CC[C@H]2[C@@H]3C=C(Cl)C4=CC(=O)[C@@H]5C[C@@H]5[C@]4(C)[C@H]3CC[C@@]21C`: the AC50 in experiment [1] was 0.00316 µM (active); in experiment [2], 78.7 µM (active); in experiment [4], 50 µM (active); in experiment [5], 63.5 µM (active); in the experiment with CYP2C9 (gene 1559) it was 50 µM (active); in experiment [6] it was 36.5 µM (active). In addition, the AC50 is 18.5 µM (active) in experiment [7]; 50 µM (active) with CYP3A5 (gene 1577); 21.7 µM (active) in experiment [11]; 59 µM (active) in experiment [13]; 15.8 µM (active) in [14]. Moreover, the molecule was called inactive (in experiment [3]; with CYP2C8 (gene 1558); in the experiment with CYP4A11 (gene 1579); in experiment [15]; in experiment [8]; in [9]). Further, the molecule was classed as inactive in experiment [10] and in [12].
